Reference: ChEMBL document CHEMBL3988442, “University of Dundee, Small-Polar-MMV Screening Library” (2021)
For some of these results: Potency and affinity values are given separately.

Experiments:
Design in all cases: scale not given: direction of the effect not stated beside the values
[1] = target: Protein translocase subunit SecA (Escherichia coli (strain K12)) (UniProt P10408); assay: Assay to Identify E. coli SecA ATPase Inhibitors; assay type: functional; details: 30 µM
[2] = target: T1, Ubiquitin-activating enzyme e1, putative (Leishmania donovani (strain BPK282A1)) (UniProt E9BSI1); assay: Leishmania donovani Ubiquitin Activating Enzyme (LdE1); assay type: functional; details: 30 µM
T1 sequence (whole entry): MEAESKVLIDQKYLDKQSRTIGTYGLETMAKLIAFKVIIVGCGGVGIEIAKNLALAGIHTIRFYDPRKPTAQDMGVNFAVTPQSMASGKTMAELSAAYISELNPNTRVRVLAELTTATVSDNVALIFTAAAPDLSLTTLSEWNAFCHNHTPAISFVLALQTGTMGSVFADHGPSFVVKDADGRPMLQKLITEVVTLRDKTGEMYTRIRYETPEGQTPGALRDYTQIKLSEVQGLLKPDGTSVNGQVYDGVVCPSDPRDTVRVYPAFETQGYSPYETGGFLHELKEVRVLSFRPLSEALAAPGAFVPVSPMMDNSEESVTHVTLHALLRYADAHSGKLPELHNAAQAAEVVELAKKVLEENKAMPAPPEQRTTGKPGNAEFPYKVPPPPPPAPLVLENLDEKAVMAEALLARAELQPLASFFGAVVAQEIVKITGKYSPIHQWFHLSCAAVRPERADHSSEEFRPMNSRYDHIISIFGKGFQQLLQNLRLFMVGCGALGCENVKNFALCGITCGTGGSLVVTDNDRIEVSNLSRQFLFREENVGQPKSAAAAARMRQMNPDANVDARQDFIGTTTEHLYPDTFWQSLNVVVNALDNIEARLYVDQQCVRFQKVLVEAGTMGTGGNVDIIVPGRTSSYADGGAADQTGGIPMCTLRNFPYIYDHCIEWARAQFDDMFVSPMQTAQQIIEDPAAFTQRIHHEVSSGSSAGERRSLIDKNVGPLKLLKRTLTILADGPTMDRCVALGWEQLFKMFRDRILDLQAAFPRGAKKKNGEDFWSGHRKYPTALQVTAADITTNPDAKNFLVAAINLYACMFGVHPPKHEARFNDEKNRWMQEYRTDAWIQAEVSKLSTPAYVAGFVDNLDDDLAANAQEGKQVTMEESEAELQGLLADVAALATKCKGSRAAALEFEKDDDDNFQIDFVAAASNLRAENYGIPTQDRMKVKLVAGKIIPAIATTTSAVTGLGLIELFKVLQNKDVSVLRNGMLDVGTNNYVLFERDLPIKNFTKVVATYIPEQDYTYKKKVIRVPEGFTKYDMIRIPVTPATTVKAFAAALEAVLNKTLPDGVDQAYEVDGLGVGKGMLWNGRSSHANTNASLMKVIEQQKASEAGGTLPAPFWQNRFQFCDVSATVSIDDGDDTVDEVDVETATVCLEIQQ

[3] = target: AMP-activated protein kinase, AMPK (Homo sapiens) (UniProt P54646+O43741+P54619+Q9UGJ0+Q9Y478+Q13131+Q9UGI9); assay: AMP-dependent Kinase enzyme assay. An in vitro enzyme assay that detects ADP turnover that is directly proportional to AMPK activity. This uses naive AMPK that is activated during the assay with MK-8722; assay type: functional; details: 30 µM
[4] = target: Sialic acid-binding Ig-like lectin 9 (Homo sapiens) (UniProt Q9Y336); assay: Hs-Siglec9 ALPHAscreen SOP 20170721; details: 10 µM
[5] = tested on: Trypanosoma cruzi; assay: Trypanosoma cruzi phosphomannomutase and mannose-1-phosphate guanylyltransferase assay; assay type: functional; details: 10 µM
[6] = target: T2, Arginase-2, mitochondrial (Homo sapiens) (UniProt P78540); assay: in vitro enzyme assay to detect the production of urea directly proportional to the activity of Arginase II; assay type: functional; details: 33.3 µM; note: in the data most compounds retested in dose-response had high values
T2 sequence (whole entry): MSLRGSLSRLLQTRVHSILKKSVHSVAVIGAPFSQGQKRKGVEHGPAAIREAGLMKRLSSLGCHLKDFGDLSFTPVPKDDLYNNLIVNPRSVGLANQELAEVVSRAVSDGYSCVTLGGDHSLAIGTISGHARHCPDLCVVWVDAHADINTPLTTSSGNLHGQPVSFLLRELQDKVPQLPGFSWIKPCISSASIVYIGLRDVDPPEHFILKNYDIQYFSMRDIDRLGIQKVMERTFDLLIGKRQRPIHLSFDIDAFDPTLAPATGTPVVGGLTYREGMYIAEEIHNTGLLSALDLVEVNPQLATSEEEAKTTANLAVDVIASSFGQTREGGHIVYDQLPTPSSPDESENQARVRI

[7] = target: T3, Proteasome subunit beta (Trypanosoma cruzi) (UniProt O96673); assay: Trypanosoma cruzi proteasome chymotrypsin-like activity (TcProtChymo) assay.; note: in the data most compounds retested in dose-response had high values; assay type: functional; details: 9.37 µM
T3 sequence (whole entry): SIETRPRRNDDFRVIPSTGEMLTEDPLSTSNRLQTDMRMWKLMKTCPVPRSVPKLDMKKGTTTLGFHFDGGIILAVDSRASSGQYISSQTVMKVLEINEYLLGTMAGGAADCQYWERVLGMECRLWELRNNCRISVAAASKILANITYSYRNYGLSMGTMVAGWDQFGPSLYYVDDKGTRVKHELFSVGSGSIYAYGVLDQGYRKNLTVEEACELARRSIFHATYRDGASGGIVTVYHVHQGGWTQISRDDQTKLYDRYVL

[8] = organism: Homo sapiens; assay: To identify inhibition of the IFN signalling (Jak-Stat) pathway via expression of an eGFP reporter gene under the control of an IFN-stimulated response element (ISRE) containing MxA promoter.; assay type: functional; details: 30 µM
[9] = target: T4, Tyrosyl-tRNA synthetase, putative (Trypanosoma cruzi (strain CL Brener)) (UniProt Q4DSP6); assay: Trypanosoma cruzi tyrosyl tRNA synthetase (TcYRS) _High Tyrosine SOP; assay type: functional; details: 30 µM; note: in the data most compounds retested in dose-response had high values
T4 sequence (whole entry): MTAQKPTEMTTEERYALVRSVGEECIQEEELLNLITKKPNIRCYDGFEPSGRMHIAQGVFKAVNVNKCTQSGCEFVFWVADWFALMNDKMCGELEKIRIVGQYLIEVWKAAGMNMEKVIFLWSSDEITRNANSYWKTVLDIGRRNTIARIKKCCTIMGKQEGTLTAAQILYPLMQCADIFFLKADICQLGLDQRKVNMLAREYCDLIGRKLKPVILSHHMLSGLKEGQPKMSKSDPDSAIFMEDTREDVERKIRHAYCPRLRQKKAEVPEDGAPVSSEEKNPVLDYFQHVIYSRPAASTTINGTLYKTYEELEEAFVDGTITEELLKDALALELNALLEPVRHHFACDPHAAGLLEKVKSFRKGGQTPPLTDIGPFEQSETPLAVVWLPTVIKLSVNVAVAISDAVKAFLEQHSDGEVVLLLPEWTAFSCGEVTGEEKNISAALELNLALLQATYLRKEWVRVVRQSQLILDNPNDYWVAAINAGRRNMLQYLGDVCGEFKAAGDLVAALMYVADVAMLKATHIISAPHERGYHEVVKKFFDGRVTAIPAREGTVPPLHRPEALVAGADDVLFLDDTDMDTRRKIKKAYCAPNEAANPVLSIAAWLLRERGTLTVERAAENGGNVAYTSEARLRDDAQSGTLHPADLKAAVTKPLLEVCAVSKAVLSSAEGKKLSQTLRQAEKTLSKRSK

[10] = target: T4, Tyrosyl-tRNA synthetase, putative (Trypanosoma cruzi (strain CL Brener)); assay: Trypanosoma cruzi tyrosyl tRNA synthetase (TcYRS) SOP; assay type: functional; details: 30 µM
[11] = target: Chromo domain-containing protein 1 (Saccharomyces cerevisiae (strain ATCC 204508 / S288c) (Baker's yeast)) (UniProt P32657); assay: ScCHD-1 Enzyme Inhibition Assay; assay type: functional; details: 30 µM; note: in the data most compounds retested in dose-response had high values
Sequence of Chromo domain-containing protein 1 (Saccharomyces cerevisiae (strain ATCC 204508 / S288c) (Baker's yeast)) (P32657 whole entry, the tested form may be a part): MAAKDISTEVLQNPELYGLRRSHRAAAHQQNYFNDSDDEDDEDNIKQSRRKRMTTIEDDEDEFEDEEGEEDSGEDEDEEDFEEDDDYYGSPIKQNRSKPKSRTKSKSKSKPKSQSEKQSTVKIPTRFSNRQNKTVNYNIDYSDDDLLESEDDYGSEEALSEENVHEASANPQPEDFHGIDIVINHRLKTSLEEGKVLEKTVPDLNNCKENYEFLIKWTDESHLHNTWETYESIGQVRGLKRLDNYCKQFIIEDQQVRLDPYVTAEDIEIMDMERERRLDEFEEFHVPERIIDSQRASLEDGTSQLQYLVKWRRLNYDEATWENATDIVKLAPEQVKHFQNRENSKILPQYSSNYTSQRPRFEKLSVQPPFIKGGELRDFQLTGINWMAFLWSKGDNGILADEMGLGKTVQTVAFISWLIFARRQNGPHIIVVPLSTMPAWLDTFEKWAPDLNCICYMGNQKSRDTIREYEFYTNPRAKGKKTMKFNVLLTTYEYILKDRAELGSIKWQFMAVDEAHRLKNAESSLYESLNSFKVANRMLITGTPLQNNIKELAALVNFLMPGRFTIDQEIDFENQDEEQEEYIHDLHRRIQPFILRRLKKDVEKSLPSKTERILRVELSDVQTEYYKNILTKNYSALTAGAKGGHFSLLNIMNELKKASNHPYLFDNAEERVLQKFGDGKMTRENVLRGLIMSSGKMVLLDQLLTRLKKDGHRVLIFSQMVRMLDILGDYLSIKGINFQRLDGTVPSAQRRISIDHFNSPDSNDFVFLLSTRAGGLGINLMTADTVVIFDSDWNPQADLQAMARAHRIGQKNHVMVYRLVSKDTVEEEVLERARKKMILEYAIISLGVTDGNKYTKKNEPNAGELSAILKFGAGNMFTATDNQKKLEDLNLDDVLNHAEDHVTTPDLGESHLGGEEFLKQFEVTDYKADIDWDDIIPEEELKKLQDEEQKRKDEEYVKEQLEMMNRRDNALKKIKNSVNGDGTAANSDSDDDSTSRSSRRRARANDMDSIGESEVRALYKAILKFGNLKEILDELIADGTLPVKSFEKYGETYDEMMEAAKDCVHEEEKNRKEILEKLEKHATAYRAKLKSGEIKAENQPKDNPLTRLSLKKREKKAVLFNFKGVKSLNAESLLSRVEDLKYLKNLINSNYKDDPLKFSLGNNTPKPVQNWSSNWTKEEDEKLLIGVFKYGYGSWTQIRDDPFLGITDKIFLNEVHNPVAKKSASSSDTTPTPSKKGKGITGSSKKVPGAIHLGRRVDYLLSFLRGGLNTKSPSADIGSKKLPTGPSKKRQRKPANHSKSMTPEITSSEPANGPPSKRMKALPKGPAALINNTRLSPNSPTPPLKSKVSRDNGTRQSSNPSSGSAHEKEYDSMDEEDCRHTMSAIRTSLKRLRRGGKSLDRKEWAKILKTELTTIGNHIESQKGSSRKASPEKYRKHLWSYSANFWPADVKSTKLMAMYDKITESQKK

Sequence of Sialic acid-binding Ig-like lectin 9 (Homo sapiens) (Q9Y336 whole entry): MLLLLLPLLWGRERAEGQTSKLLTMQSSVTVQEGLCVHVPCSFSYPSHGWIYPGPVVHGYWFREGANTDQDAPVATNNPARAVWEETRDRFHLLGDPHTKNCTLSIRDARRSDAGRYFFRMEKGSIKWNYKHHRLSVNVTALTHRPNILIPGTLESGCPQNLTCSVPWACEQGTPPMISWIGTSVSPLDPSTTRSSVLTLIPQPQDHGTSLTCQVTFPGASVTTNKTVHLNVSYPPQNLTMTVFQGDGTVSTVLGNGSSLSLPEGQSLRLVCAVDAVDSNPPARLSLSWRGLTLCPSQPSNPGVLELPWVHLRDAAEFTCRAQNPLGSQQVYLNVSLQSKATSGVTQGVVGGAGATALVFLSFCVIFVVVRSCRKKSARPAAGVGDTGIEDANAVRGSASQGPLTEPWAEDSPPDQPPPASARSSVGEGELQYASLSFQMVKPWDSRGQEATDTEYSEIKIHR
Sequence of Protein translocase subunit SecA (Escherichia coli (strain K12)) (P10408 whole entry): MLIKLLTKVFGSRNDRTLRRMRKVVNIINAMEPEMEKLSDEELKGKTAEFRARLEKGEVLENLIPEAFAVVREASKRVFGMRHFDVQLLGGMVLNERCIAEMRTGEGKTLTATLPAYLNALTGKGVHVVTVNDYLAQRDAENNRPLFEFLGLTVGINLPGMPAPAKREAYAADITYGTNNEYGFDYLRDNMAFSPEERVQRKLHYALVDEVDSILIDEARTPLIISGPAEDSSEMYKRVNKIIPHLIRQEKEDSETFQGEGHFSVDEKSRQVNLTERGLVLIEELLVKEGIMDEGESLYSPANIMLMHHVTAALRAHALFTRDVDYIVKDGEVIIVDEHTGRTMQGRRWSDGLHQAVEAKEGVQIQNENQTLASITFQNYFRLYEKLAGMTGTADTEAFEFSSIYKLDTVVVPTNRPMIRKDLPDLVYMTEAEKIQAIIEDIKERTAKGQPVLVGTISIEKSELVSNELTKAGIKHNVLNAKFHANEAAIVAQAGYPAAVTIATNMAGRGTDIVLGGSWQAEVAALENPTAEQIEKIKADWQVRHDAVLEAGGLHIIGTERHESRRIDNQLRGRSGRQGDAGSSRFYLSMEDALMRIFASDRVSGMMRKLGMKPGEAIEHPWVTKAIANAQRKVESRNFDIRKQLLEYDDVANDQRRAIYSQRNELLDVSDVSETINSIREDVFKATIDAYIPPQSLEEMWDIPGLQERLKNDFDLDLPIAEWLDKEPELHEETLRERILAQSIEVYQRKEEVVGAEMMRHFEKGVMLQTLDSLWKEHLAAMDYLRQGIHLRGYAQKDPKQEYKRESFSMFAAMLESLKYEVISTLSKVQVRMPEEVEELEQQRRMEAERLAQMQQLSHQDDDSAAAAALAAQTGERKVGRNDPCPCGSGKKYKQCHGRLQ

SMILES	Percent Effect [1] [%]	Percent Effect [2] [%]	Percent Effect [3] [%]	Percent Effect [4] [%]	Percent Effect [5] [%]	Percent Effect [6] [%]	Percent Effect [7] [%]	Percent Effect [8] [%]	Percent Effect [9] [%]	Percent Effect [10] [%]	Percent Effect [11] [%]
O=C(CCCOc1ccc(F)cc1F)N1CCCC1Cn1cccn1 (stereo not given)	-7.68	15.8	-5.85	17.7	4.01	1.8	8.38	9.96	5.42	16.1	-6.65
CCN1CC2(CC1=O)CN(Cc1cnn(C)c1)CCN(C(C)=O)C2 (stereo not given)	-7.25	8.11	4.66	-2.12	-2.34	-3.33	10.4	-2.64	5.94	8.54	2.03
Cn1cc(C2CCCN2CCCc2nc(-c3cccs3)no2)cn1 (stereo not given)	-0.777	-32.4	-4.52	-1.6	-3.87	-6.41	7.03	18.4	4.43	-6.17	0.396
COc1c(C2CCCN2CC(=O)Nc2nc(C)cs2)c(C)nn1C (stereo not given)	-0.196	-5.41	-8.37	10.3	4.74	1.29	5.03	5.63	4.95	6.1	0.0954
CNc1cc2c(nn1)CCN(C(=O)c1cc(F)cc(F)c1)C2	-4.7	10.4	2.19	3.45	2.84	-3.16	6.06	3.72	6.67	9.41	-21.1
CN(Cc1nnc2n1CCC2)C(=O)NCCc1ccc2c(c1)OCO2	-3.06	21.6	-5.22	-0.223	-5.38	-2.4	10.6	18.3	7.39	16.1	-6.24
Cc1cccc(CN2CCc3c(nc(N4CCCCC4C)[nH]c3=O)C2)n1 (stereo not given)	-3.88	4.05	13	7.92	-3.36	0.232	9.36	13.8	7.53	9.09	2.2
CC(C)N(C)Cc1cnc2n1CCN(CCc1ccccc1)C2	-3.87	5.41	23.2	-2.38	0.586	-2.92	9.04	-8.89	6.93	8.54	0.182
CCCc1nnsc1C(=O)NCC1CCN(S(C)(=O)=O)CC1	-4.49	16.4	-9.31	9.94	1.57	0.455	20.1	9.73	7.53	17.5	-6.78
CC(=O)c1ccc(OCC(=O)NC(C)CCc2ccco2)cc1 (stereo not given)	-0.558	5.41	7.91	-3.5	-7.34	1.91	19.8	6.38	3.7	2.44	-1.85
O=C(NCC1CC1)C1CN(C(=O)c2cccc(Cl)c2)CC12CCOCC2 (stereo not given)	1.58	10.4	52.3	-13.8	-9.37	5.81	16.4	12.4	2.12	-8.97	-9.61
CCN1CCN(c2ccc(F)cc2C(C)NCc2noc(C)n2)CC1 (stereo not given)	-1.18	-8.11	-2.95	-6.13	-1.27	1.74	2.83	-7.51	1.07	1.24	-0.843
COCCN(Cc1ccoc1)C(=O)c1ccccc1Cl	-4.82	0	0.957	-4.22	-4.24	-1.94	0.522	14.2	1.06	1.28	-1.4
Cn1cc(-c2nc(CN3CCN(CCO)CC3)cs2)cn1	0.128	15.8	4.54	-2.39	-0.376	-1.53	21.9	17	9.31	19.5	-10.9
COc1ccccc1OCc1cc(C(=O)N2CCN[C@H](C)C2)n[nH]1	-4.07	8.11	-4.98	25.9	4.63	2.38	27.4	3.54	1.59	12.2	-8.49
CC(=O)c1cc(CC(=O)NCc2ccc(F)cc2)cs1	-2.72	0	1.92	3.19	1.93	-1.43	1.72	-0.802	4.76	9.76	-0.261
O=C1CC2(CCN(CCO)CC2)CN1Cc1cc(F)cc(F)c1	-3.75	6.94	-9.77	27.6	4.18	13.7	11.2	-13.2	2.1	10.3	-9.52
O=C(NCCCn1cccn1)C1(c2ccc(Br)cc2)CC1	0.127	8.22	12.9	-1.49	-3.13	2.73	10.1	8.94	4.3	10	-4.29
CCC(CC)c1cc(CNC(=O)N2CCCC(N(C)C)C2)on1 (stereo not given)	-3.85	8.11	-7.08	17.6	6.55	0.248	12.8	7.88	6.45	13.6	-6.35
O=C(c1cc(=O)[nH]c(=O)[nH]1)N1CCCCC1c1ccc(F)cc1 (stereo not given)	1.51	4.17	0.748	-6.89	-3.21	3.97	16.8	-0.138	5.26	2.56	-2.94
